# From PubChem
# Rows were chosen to be rich in hits. Some 3.4% of all compounds tested hit in one or more screens of this group.
# GPR151 ag – activates the human receptor GPR151; Q8TDV0; PathHunter beta-arrestin GPR151 cells, luminescence; activation, % at 11.2 µM; hit rate 1% among 650,000; AID 1508602; in the data active means activation above about 4.9%;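 further: 0% = median of compound wells and 100% = cells with positive control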
# MITF inh – blocks human microphthalmia-associated transcription factor; AID 1259374; hit rate 0.91% among 650,000; inhibition, % at 2.6 µM; AlphaScreen MITF homodimerization, bead proximity signal; in the data active means inhibition above about 50%;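 further: 0% = vehicle wells with protein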
# Target sequence (O75030 whole entry, looked up): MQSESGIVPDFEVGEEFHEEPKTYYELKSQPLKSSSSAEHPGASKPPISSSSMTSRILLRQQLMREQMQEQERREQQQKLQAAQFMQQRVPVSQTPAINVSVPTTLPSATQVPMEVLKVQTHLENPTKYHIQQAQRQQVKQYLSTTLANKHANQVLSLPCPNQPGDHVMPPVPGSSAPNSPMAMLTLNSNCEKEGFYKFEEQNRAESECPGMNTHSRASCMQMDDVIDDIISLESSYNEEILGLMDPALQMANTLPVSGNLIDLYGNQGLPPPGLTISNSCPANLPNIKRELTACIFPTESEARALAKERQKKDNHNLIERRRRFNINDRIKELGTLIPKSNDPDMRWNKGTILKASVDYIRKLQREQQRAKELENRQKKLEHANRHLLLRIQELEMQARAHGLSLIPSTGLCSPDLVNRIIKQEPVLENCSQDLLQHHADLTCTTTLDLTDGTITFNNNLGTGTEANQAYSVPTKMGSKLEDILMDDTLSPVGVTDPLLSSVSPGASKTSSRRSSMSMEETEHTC
# TEAD-YAP block – TEAD-YAP interaction inhibition. HEK-TIYL cells, TEAD-Gal4/YAP UAS-luciferase luminescence. inhibition, % at 9.12 µM. hit rate 1.4% among 640,000; in the data active means inhibition above about 32%;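 further: 0% = median of test compound wells and 100% = reference inhibitor wells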
# FBW7 activator – activators of human E3 ligase FBW7; normalized activity (activation), % at 26.1 µM; hit rate 0.13% among 650,000; Q969H0; AlphaScreen FBW7–phospho-cyclin E peptide binding, activator screen; in the data active means normalized activity above about 1.9%;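 further: purified mutant Fbw7 with reduced substrate affinity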
# An asterisk follows results filed as active; ! = not confirmed by another sample.
SMILES,GPR151 ag,MITF inh,TEAD-YAP block,FBW7 activator
COc1ccc(/C=N/Nc2ncnc3nc[nH]c23)cc1,-2,11,58*,0
COc1cc(-c2cn[nH]c2)cc2c(=O)[nH]c([C@@H](N)Cc3cccc(F)c3)nc12,0,-3,68*,-1
CC1CCc2c(sc(NC(=O)Cc3ccc(F)cc3)c2C#N)C1 (stereo not drawn),3,-9,7,0
O=C(CN(c1ccc(Cl)c(C(F)(F)F)c1)S(=O)(=O)c1ccccc1)NCc1ccccn1,0,7,-4,0
OC1CCCN(c2ncn(-c3ccc(Nc4nccc(-c5cc(F)cc(N6CCOCC6)c5)n4)cc3)n2)C1 (stereo not drawn),-2,14,57*,0
CN1/C(=C/C(=C/c2sc3ccccc3[n+]2C)C2CCC2)Sc2ccccc21,0,27,72*,0
Oc1ccc(Br)cc1/C=N/Nc1ncnc2nc[nH]c12,-2,75*,72*,0
CC(C)(C)n1nc2c(c1NC(=O)c1cc([N+](=O)[O-])ccc1Cl)CSC2,2,-7,89*,0
Cc1cc(N2CCOCC2)nc(Nc2ccc(NC(=O)COc3ccccc3)cc2)n1,5,-9,81*,0
O=C(CSc1nc2ccccc2[nH]1)Nc1ccc(Cl)cc1O,-2,12,35*,1
Cc1cc(/C=C2/C(=O)NC(=O)N(Cc3ccco3)C2=O)c(C)n1-c1ccc(F)cc1,0,21,4,0
COc1ccc(Cl)cc1NC(=O)CCn1nc(C)c(C)c1C,0,4,-15,0
O=C(NCc1cccc(C(F)(F)F)c1)C1CCN(c2ccc(Nc3ccc(-n4ccnc4)cc3)nn2)CC1,-3,11,35*,0
Nc1nc(Nc2ccccc2F)nc2ccccc12,-5,5,57*,0
CN(C)c1ccc(CN2CCN(CCO)CC2)cc1,1,77*,-5,0
CCOC(=O)C1CCCN(C(=O)c2cc3c(-c4cccc(OC)c4)nn(C)c3s2)C1 (stereo not drawn),-1,-12,38*,0
CC(=O)Nc1ccc(Nc2nc(N3CCN(c4ccccn4)CC3)nc3c2ncn3-c2ccccc2)cc1,4,4,22,0
Nc1nc(NCc2ccccc2)cc(N2CCCC2CO)n1 (stereo not drawn),1,-8,45*,1
COc1ccc(C(=O)Nn2c(SCC(=O)NCCc3ccccc3)nc3ccccc3c2=O)cc1,2,-2,71*,0
CCS(=O)(=O)c1ncc(Cl)c(C(=O)Nc2ccccc2Br)n1,0,-2,36*,0
COc1ccccc1NC(=O)Cn1cnc2sc(C(=O)NCCC3=CCCCC3)c(C)c2c1=O,1,16,-10,1
Cc1cc(N2CCN(CCN3CCOCC3)CC2)n2nc(-c3ccc(Cl)cc3)cc2n1,-1,-15,0,0
OC1CCN(C(c2ccc(C(F)(F)F)cc2)c2nnnn2C2CCCC2)CC1 (stereo not drawn),0,-2,10,0
COC(=O)Cn1c(=NC(=O)C(C)(C)C)sc2cc(F)ccc21,3,-8,6,0
CCCC(=O)NC(c1ccc(F)cc1)c1ccc2cccnc2c1O (stereo not drawn),-1,31,86*,-1
SMILES,GPR151 ag,MITF inh,TEAD-YAP block,FBW7 activator
Cc1ccc(NSc2ccccc2[N+](=O)[O-])cc1,1,4,56*,0
O=C(NCCN1CCOCC1)c1ccc(N2CCC3(CC2)OCCO3)c([N+](=O)[O-])c1,-2,-8,4,0
Cc1cc(NC2CCCCC2)nc(NCc2ccccc2)n1,0,-9,43*,0
COc1ccc(NC(=O)c2nc[nH]c2C(=O)Nc2ccc([N+](=O)[O-])cc2)cc1,0,20,6,0
CN(C)c1ccc(-c2nc3ccccc3[nH]2)cc1,-10,21,96*,0
Cc1ccc(/C=N/NC(=O)CNC(=O)c2ccccc2Br)cc1,2,-13,47*,0
CCOc1ccc2ccccc2c1C(=O)NCc1ccco1,0,12,-10,1
Fc1cccc(Nc2nc(Cl)nc(Cl)n2)c1,1,7,2,0
COc1ccc(C2c3c(oc4ccccc4c3=O)C(=O)N2c2nnc(C)s2)cc1OC (stereo not drawn),0,9,2,0
c1ccc(CNc2cc(Nc3ccccc3)ncn2)cc1,1,4,-19,0
CCCC(=O)Nc1nn2c(CCC)nnc2s1,0,0,-4,0
CCC(C)C1N=C2c3ccccc3N=C(SCC(=O)c3ccc(O)c(O)c3)N2C1=O (stereo not drawn),0,61*,0,0
COc1ccc2cc3[n+](cc2c1OC)CCc1cc2c(cc1-3)OCO2,0,2,56*!,0
Cc1nc2ccccn2c1-c1csc(Nc2cccc(Cl)c2C)n1,0,1,21,0
CN(C)c1cccc(Nc2nc(NCCO)c3ncn(-c4ccsc4)c3n2)c1,-2,17,8,0
CCOC(=O)N1CCN(Cc2ccc3c(c2)OCO3)CC1,1,-17,-9,0
CCc1ccc(C2=CC(c3ccc(OC)c(OC)c3)n3ncnc3N2)cc1 (stereo not drawn),5,-2,33*,0
COc1cc(-c2[nH]nc3c2C(c2ccccc2Br)C(C#N)=C(N)O3)cc(OC)c1OC (stereo not drawn),0,-3,36*,0
CCOC(=O)COC(=O)c1nsc(Cl)c1Cl,-1,-5,17,0
CN1C(=O)/C(=C/C2=Cc3ccccc3OC2)SC1=S,1,-6,6,0
CCOC(=O)C1CCCN(c2cc(Nc3cccc(OC)c3)c3c4c(onc24)-c2ccccc2C3=O)C1 (stereo not drawn),0,64*,-2,0
Cc1ccc2[nH]c3nc(N/N=C/c4ccc(O)c(O)c4)nnc3c2c1,-1,87*,-4,-1
O=C1CCCN1CCn1cnc2c(NCc3nc4ccccc4[nH]3)nc(Nc3ccc4ncccc4c3)nc21,-2,6,59*,0
NC1=NC(=O)/C(=C\c2ccc(-c3cccc(Cl)c3)o2)S1,1,15,-4,0
O=C1NC(c2cccc(Br)c2)Nc2ccccc21 (stereo not drawn),1,-10,49*,0
SMILES,GPR151 ag,MITF inh,TEAD-YAP block,FBW7 activator
COc1ccc(C(=O)[C@@H]2[C@@H](c3ccccc3F)C(C#N)(C#N)[C@H]3C=Cc4ccccc4N23)cc1,0,0,67*,0
C=CCNC(=O)CSc1nc2c(C)c(C)ccc2cc1C#N,0,-2,5,0
CCCOC(=O)C(C)Oc1ccc2c3c(c(=O)oc2c1)CCC3 (stereo not drawn),1,5,0,0
CCc1csc2ncc(C(=O)N3CCOCC3)c(=O)n12,2,0,6,0
COc1cc(Nc2nc(NCCN3CCOCC3)c3ncn(-c4ccccc4)c3n2)cc(OC)c1OC,0,7,42*,1
O=C(CSc1nnc(-c2ccc3c(c2)OCO3)o1)Nc1ccc2[nH]c(=O)[nH]c2c1,1,-30,0,4.6*
COc1ccccc1N1CCN(Cc2cc(Cl)c3cccnc3c2O)CC1,-3,42,32*,-1
CN(Cc1c(F)cccc1Cl)C(=O)CCl,-2,-3,42*,0
